# From PubChem BioAssay (NCATS)
# Where “and” joins values, the source holds several entries; their conditions need not be identical. Equal values may be shown once. Records with an inconclusive call do not appear. A call without a number means that no potency is given here. Some compounds were tested as several samples or in several runs, with calls that do not always agree. Calls of active or inactive are those of the source. Unless noted, the call rests on the fitted dose curve; in most records, active means well fitted curve in the direction sought with a large enough effect; inconclusive means small, poorly fitted or top-dose-only effect, or another doubt; inactive means no such curve, though single readings can be large; an effect the other way counts as inactive or inconclusive.
# What was measured:
# [1] = tested on: Zika virus NS2B-NS3 protease; assay: Primary screen GU AMC qHTS for Zika virus inhibitors (AID 1347154); further: nearly all actives have a fitted effect of over 70% in size; further: potency means the concentration at half of the fitted maximal effect
# How it was run: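 Fluorogenic AMC-substrate cleavage by noncovalent NS2B-NS3 protease complex (25 nM, pH 8.0 Tris buffer with Tween 20) followed for 15 minutes at room temperature (~20% conversion). Percent inhibition from ex340/em450 signal change, fitted by 4-parameter Hill equation.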
# [2] = biological target: Cytochrome P450 1A2 (Homo sapiens) (UniProt P05177); assay: p450-cyp1a2 (AID 410; calls by dose curve; further: potency means the concentration at half of the fitted maximal effect)
# Cytochrome P450 1A2 (Homo sapiens), sequence (P05177 whole entry, looked up): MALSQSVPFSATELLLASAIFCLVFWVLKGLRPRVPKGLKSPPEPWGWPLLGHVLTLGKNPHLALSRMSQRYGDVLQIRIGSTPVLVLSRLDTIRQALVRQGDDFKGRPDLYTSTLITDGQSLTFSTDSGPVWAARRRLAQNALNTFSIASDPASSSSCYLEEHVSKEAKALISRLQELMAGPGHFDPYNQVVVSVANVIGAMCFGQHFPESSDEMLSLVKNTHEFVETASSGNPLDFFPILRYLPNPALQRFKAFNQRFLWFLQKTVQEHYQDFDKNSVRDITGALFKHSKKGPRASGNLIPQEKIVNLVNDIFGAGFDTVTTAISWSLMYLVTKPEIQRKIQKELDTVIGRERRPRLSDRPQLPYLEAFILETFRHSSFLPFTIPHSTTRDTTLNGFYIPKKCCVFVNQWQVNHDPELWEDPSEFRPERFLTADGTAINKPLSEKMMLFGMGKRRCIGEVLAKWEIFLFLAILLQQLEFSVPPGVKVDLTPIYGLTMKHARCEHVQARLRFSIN
# How it was run: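 20nM CYP1A2, 100uM Luciferin-ME (=Km), 100mM KPO4; cpd 10 min RT; +NADPH regen, 60 min RT; stop/detect 20 min; luminescence. Normalized to furafylline 57 uM = full inhibition.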
# [3] = biological target: Glucocorticoid receptor (Homo sapiens) (UniProt P04150); assay: GR-GFP Redistribution (AID 450;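 active means compounds whose dose series gives a full or clear partial fitted curve of increased nuclear translocation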; further: potency means the concentration at half of the fitted maximal effect); conditions: U2OS GR-GFP nuclear translocation, laser cytometry, 2 h
# Glucocorticoid receptor (Homo sapiens), sequence (P04150 whole entry, looked up, the tested form may be a part): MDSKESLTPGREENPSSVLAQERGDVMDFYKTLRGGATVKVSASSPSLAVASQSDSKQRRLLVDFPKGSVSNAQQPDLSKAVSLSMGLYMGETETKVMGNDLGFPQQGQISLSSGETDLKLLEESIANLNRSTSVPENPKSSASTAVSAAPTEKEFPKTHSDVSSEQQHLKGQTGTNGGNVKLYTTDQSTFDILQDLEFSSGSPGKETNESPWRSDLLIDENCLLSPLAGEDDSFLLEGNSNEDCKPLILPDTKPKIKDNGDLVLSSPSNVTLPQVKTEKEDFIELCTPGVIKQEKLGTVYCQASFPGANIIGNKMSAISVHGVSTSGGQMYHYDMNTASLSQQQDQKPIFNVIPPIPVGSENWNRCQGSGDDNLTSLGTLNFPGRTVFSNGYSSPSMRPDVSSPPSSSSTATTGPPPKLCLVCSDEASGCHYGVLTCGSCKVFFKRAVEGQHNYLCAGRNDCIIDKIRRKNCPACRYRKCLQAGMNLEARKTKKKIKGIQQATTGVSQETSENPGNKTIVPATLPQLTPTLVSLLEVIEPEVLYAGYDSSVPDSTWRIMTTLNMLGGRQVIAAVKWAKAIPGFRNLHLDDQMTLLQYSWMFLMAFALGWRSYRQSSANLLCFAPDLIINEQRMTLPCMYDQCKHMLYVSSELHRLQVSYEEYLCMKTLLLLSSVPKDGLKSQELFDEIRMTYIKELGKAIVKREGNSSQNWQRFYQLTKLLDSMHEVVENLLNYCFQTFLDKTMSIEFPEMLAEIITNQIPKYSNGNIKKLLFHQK
# [4] = biological target: Glucocorticoid receptor (Homo sapiens) (UniProt P04150); assay: GR-EFC Redistribution (AID 451; calls by dose curve; further: potency means the concentration at half of the fitted maximal effect); conditions: CHO-K1 GR-EFC translocation, beta-gal luminescence, 2 h
# How it was run: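 Translocation of GR-ED fusion to nuclear EA restores b-gal, read by luminescence after 1 h room-temperature detection. Engineered CHO-K1 biosensor cells, 1,000/well, exposed 2 h at 37 C to titrations up to 46 uM final.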
# [5] = biological target: Mitogen-activated protein kinase 10 (Mus musculus) (UniProt Q61831); assay: JNK3 AlphaScreen Assay (AID 530; active means well fitted curve in either direction with a large enough effect, not every such curve was filed as active;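 further: kinase came from lysate of stimulated human HepG2 cells; signal reports phosphorylation of biotinylated GST-cJun 1-79 at Ser73 with 10 µM ATP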)
# How it was run: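 Kinase buffer: 20 mM Tris-HCl pH 7.6, 10 mM MgCl2, 1 mM DTT, 0.1 mM Na3VO4, 0.01% Tween-20; ATP 10 uM. Substrate biotin-GST-cJun(1-79), enzyme from activated HepG2 lysates. Detection by Ser73 phospho-antibody AlphaScreen.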
# [6] = biological target: 3',5'-cyclic-AMP phosphodiesterase 4B (Homo sapiens) (UniProt Q07343); assay: qHTS Assay for Inhibitors of PDE-IV (AID 607; active means well fitted activation curve with a large enough effect in the main read-out, with a control signal flat, not every such curve was filed as active)
# 3',5'-cyclic-AMP phosphodiesterase 4B (Homo sapiens), sequence (Q07343 whole entry, looked up): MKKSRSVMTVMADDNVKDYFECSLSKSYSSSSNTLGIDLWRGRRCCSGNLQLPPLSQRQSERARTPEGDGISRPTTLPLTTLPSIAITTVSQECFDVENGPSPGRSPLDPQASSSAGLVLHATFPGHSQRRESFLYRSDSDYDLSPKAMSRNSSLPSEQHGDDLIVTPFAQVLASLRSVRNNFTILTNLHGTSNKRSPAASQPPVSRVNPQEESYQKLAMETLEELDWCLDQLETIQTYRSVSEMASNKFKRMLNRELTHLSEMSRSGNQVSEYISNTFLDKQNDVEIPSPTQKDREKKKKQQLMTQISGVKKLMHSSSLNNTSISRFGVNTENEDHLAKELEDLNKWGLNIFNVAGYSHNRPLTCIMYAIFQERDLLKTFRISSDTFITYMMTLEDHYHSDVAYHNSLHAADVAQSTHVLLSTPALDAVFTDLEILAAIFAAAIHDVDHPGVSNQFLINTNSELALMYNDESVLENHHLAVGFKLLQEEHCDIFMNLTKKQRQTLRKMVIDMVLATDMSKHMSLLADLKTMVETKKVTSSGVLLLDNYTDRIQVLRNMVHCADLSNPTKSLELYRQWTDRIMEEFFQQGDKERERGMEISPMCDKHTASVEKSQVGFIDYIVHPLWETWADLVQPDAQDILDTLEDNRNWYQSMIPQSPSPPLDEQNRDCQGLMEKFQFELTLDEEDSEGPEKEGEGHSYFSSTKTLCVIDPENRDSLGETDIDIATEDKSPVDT
# How it was run: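 HEK293 ACTOne cells with CNG channel (1000/well), endogenous PDE4; membrane potential dye, compounds up to 22.9 uM final. Fluorescence Ex 535/Em 590; RO 20-1724 (100 uM final) as reference.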
# [7] = biological target: Guanine nucleotide-binding protein G(i) subunit alpha-1 (Homo sapiens) (UniProt P63096); assay: qHTS Assay for Inhibitors of RGS12 GoLoco Motif Activity (Green Fluorophore) (AID 879);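 further: negative values mean loss of peptide binding seen as reduced polarization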
# Guanine nucleotide-binding protein G(i) subunit alpha-1 (Homo sapiens), sequence (P63096 whole entry, looked up): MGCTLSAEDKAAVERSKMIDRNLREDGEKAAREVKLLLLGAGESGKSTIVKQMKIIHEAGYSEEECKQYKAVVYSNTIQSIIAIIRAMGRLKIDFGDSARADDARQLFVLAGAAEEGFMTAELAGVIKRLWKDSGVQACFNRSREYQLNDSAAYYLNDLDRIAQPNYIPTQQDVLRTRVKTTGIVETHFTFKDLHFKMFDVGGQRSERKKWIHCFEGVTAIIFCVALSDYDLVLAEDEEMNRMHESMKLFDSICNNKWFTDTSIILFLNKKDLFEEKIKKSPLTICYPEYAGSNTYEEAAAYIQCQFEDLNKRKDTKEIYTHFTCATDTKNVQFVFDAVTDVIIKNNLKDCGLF
# How it was run: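 A drop in FITC polarization marked displacement of the FITC-tagged RGS12 GoLoco peptide (10 nM) from Gαi1 (50 nM). Compounds were incubated 10 min at room temperature in Tris pH 7.5 buffer containing 150 mM NaCl, 0.1 mM GDP and 0.05% NP40; unlabeled peptide titration served as control.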
# [8] = biological target: Cytochrome P450 2C9 (Homo sapiens) (UniProt P11712); assay: qHTS Assay for Inhibitors and Substrates of Cytochrome P450 2C9 (AID 883); further: potency means the concentration at half of the fitted maximal effect; nearly all actives have a fitted effect of over 60% in size
# Cytochrome P450 2C9 (Homo sapiens), sequence (P11712 whole entry, looked up): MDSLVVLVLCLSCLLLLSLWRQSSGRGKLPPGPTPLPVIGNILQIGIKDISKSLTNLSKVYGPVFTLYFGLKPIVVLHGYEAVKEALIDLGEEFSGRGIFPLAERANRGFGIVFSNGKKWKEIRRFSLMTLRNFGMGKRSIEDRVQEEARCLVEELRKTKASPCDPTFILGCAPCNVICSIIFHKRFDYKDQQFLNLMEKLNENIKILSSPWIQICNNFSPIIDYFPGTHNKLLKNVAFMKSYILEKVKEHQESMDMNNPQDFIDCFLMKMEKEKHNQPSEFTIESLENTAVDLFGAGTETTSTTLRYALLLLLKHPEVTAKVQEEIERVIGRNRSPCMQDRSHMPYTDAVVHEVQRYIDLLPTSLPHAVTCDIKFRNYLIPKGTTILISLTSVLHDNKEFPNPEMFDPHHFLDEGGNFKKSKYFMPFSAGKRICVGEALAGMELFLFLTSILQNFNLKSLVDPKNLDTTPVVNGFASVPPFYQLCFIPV
# How it was run: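 Turnover of Luciferin-H (100uM, KM) by 10nM human CYP2C9 was measured over 60 min at 37C with NADPH regeneration; inhibitors and some substrates reduce luminescence. Data normalized to sulphaphenazole 57uM.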
# [9] = biological target: Cytochrome P450 2C19 (Homo sapiens) (UniProt P33261); assay: qHTS Assay for Inhibitors and Substrates of Cytochrome P450 2C19 (AID 899); further: potency means the concentration at half of the fitted maximal effect; nearly all actives have a fitted effect of over 60% in size
# Cytochrome P450 2C19 (Homo sapiens), sequence (P33261 whole entry, looked up): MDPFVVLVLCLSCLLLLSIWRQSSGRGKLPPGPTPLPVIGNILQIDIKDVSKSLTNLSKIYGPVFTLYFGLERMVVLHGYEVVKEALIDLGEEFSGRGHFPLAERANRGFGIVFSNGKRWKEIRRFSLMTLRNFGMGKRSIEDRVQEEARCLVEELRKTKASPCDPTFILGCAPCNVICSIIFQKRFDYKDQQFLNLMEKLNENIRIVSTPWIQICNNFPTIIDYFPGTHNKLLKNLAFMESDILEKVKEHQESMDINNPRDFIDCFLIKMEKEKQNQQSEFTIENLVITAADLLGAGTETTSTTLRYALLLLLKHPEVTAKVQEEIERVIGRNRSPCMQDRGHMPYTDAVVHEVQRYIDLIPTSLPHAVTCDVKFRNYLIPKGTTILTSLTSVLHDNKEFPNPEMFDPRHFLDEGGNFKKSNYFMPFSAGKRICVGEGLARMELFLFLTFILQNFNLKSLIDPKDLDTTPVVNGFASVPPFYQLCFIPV
# How it was run: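 Reactions contain 5nM enzyme, 10uM Luciferin-H EGE (KM) and 50mM KPO4; compound preincubates 10 min at 37C, NADPH regeneration starts turnover for 60 min. Luminescence after detection reagent gives activity.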
# [10] = qHTS Assay for Identification of Small Molecule Antagonists for Thrombopoietin (TPO) Signaling Pathway (AID 918); conditions: TPO-dependent cell signaling reporter, antagonist mode; further: potency means the concentration at half of the fitted maximal effect; nearly all actives have a fitted effect of over 60% in size
# How it was run: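 Luminescence read-out: GPIIb-promoter luciferase in Ba/F3 cells carrying human TPO receptor. Compounds added with 26 pM TPO (EC50), 24 hrs, 37 C, 5% CO2; cells deprived of IL-3 overnight beforehand. Inhibition of signal scored.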
# [11] = biological target: Pyruvate kinase (Leishmania mexicana) (UniProt Q27686); assay: qHTS Validation Assay for Inhibitors of Leishmania Mexicana Pyruvate Kinase (AID 945)
# How it was run: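 Eight-point qHTS titrations; enzyme 0.2 nM LmPYK (E451W mutant); substrates 0.5 mM PEP, 0.1 mM ADP; 7 mM MgCl2; 1 h room temperature; PKLight luminescence normalized to neutral control.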
# [12] = biological target: Pyruvate kinase PKM (Homo sapiens) (UniProt P14618); assay: qHTS Assay for Activators of Human Muscle Pyruvate Kinase (AID 954; active means well fitted curve in the direction sought with a large enough effect, not every such curve was filed as active)
# How it was run: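 Compound pinned into substrate mix (0.5 mM PEP, 0.1 mM ADP), then 0.1 nM PKM2 added; 1 h, RT. Stop/detection luciferase reagent added, luminescence read. Normalized to no-inhibition and no-enzyme or reference-inhibitor controls.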
# [13] = biological target: Alpha-galactosidase (Coffea arabica) (UniProt Q42656); assay: Counterscreen for Glucocerebrosidase Inhibitors: qHTS Assay for Coffee Bean alpha-Galactosidase at pH 4.5 (AID 957)
# Alpha-galactosidase (Coffea arabica), sequence (Q42656 whole entry, looked up): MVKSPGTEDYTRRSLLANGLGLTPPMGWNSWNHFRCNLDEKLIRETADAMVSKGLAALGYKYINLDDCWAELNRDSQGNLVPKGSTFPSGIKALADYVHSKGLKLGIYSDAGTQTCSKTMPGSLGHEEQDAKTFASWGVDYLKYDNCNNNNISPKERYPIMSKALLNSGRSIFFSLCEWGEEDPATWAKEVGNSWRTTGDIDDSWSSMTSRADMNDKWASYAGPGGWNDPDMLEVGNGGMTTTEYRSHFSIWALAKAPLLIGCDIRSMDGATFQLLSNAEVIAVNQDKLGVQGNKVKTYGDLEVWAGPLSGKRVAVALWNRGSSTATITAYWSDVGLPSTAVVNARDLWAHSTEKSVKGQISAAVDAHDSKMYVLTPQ
# How it was run: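 Fluorogenic read-out: 4-methylumbelliferone at Ex 365/Em 440 nm after NaOH/glycine stop (pH 10). Enzyme 2 nM, 4-MU-alpha-galactoside 80 uM, citrate buffer pH 4.5, 20 min RT; normalized to no-enzyme and enzyme controls.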
# [14] = biological target: Alpha-galactosidase A (Homo sapiens) (UniProt P06280); assay: Counterscreen for Glucocerebrosidase Inhibitors: qHTS Assay for Human alpha-Galactosidase at pH 4.5 (AID 992)
# How it was run: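 Steps: enzyme (2 nM final), then compound across 0.7 nM to 77 uM, then 80 uM fluorogenic galactopyranoside substrate; incubate 20 min at room temperature; quench at pH 10; measure fluorescence at 365/440 nm.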
# [15] = biological target: alpha-glucosidase (Oryza sativa, rice) (UniProt Q653V4); assay: Counterscreen for Glucocerebrosidase Inhibitors: qHTS Assay for Rice alpha-Glucosidase at pH 5.0 (AID 997)
# How it was run: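 Endpoint fluorogenic assay at pH 5.0: compounds (0.7 nM to 77 uM) titrated against 4 nM rice enzyme and 400 uM 4-MU-alpha-glucoside for 20 min at room temperature; NaOH/glycine stop, read ex 365/em 440 nm, Hill-fitted AC50.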
# [16] = biological target: Alpha-galactosidase (Coffea arabica) (UniProt Q42656); assay: Counterscreen for Glucocerebrosidase Inhibitors: qHTS Assay for Coffee Bean alpha-Galactosidase at pH 5.9 (AID 998)
# How it was run: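 Fluorogenic 4-MU substrate hydrolysis, 80 uM substrate and 2 nM coffee bean alpha-galactosidase, pH 5.9 citrate buffer, 20 min at room temperature, then NaOH/glycine stop. Titration 0.7 nM–77 uM, normalized to no-enzyme and enzyme controls, AC50 via Hill equation.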
# [17] = biological target: Ubiquitin carboxyl-terminal hydrolase 1 (Homo sapiens) (UniProt O94782); assay: Inhibitors of USP1/UAF1: Pilot qHTS (AID 504865); further: nearly all actives have a fitted effect of over 35% in size; further: potency means the concentration at half of the fitted maximal effect;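 on activity change, negative = inhibition: rhodamine fluorescence freed from ubiquitin-rhodamine substrate followed over time; top concentration of the series differs between compounds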
# Ubiquitin carboxyl-terminal hydrolase 1 (Homo sapiens), sequence (O94782 whole entry, looked up): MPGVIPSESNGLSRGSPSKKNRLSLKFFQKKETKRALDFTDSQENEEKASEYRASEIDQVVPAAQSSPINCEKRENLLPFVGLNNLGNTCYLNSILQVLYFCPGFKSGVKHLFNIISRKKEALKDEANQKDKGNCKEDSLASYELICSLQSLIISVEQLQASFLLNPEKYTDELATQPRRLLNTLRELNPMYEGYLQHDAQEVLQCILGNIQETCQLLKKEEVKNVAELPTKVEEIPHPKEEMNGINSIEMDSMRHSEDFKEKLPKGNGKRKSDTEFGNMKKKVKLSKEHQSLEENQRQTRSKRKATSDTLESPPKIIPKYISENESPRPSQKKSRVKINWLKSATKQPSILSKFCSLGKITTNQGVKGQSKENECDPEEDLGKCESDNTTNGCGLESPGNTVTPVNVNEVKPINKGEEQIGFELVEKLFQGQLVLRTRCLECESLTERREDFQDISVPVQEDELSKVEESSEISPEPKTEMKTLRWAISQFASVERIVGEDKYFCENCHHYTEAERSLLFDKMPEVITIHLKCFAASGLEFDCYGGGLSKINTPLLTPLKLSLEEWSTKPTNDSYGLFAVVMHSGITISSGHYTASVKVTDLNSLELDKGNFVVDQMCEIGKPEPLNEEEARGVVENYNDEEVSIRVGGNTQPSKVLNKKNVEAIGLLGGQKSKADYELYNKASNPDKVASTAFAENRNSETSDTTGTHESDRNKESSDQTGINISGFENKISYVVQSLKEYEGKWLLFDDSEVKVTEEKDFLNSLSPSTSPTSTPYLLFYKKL
# How it was run: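 Enzyme-free wells gave the negative control, while test wells held 1nM USP1/UAF1 preincubated with compound for 15 min at room temperature. Ub-Rho at 150nM final started the reaction, and fluorescence at 480/540 nm was recorded kinetically.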
# [18] = biological target: DNA dC->dU-editing enzyme APOBEC-3G (Homo sapiens) (UniProt Q9HC16); assay: qHTS for inhibitors of Vif-A3G interactions: Validation (AID 588379)
# DNA dC->dU-editing enzyme APOBEC-3G (Homo sapiens), sequence (Q9HC16 whole entry, looked up): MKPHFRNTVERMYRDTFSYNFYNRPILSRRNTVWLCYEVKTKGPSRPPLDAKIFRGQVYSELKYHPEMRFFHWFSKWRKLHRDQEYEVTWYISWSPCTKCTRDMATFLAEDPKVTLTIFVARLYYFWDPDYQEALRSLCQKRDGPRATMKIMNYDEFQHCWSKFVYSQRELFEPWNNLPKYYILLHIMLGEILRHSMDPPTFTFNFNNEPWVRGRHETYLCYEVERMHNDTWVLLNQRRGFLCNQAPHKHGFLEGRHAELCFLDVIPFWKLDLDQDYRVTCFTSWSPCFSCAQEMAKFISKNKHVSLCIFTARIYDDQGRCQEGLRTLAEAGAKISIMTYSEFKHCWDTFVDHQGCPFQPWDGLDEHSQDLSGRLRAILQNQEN
# How it was run: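 Yellow fluorescence (Ex 488, Em 500-530) of Vif-coexpressing HeLa A3G-eYFP cells, scanned by Acumen cytometer, reports blocked A3G degradation. Cells plated at 700/well overnight at 37 deg C before compound addition, then a further overnight compound incubation at 37 deg C.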
# [19] = Confirmatory qHTS for small molecule stabilizers of the endoplasmic reticulum resident proteome: Secreted ER Calcium Modulated Protein (SERCaMP) assay (AID 1508628); further: nearly all actives have a fitted effect of over 40% in size; further: potency means the concentration at half of the fitted maximal effect
# How it was run: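 GLuc-SERCaMP-expressing SH-SY5Y cells, pretreated 16 h with compound, are challenged with thapsigargin to empty ER calcium stores; after 4 h, coelenterazine is added directly to the medium and luminescence is imaged.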
# [20] = Cell Viability qHTS for small molecule stabilizers of the endoplasmic reticulum resident proteome (AID 1508629); conditions: cell viability counter-screen, 100 nM thapsigargin for final 4 h;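 further: human SH-SY5Y neuroblastoma cells carrying the GLuc-SERCaMP reporter; compound exposure about 46 h in total before the viability read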
# [21] = qHTS Assay for Lipid Storage Modulators (AID 1519; calls by dose curve); conditions: Drosophila S3 cells, BODIPY lipid droplet/cell ratio, laser cytometry, cells loaded with oleic acid; for activity change, negative = inhibition: at 57.5 µM (top of the series)
# How it was run: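 Cells seeded at 5,000 per well were treated with compounds over a concentration series and loaded with oleic acid (400 uM, as added). Lipid droplet fluorescence (488 nm excitation, 500-530 nm channel) was read by laser-scanning cytometry and normalized to 20 uM Triacsin C.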
# [22] = biological target: Cytochrome P450 2D6 (Homo sapiens) (UniProt P10635); assay: qHTS Assay for Inhibitors and Substrates of Cytochrome P450 2D6 (AID 891); further: potency means the concentration at half of the fitted maximal effect; nearly all actives have a fitted effect of over 60% in size
# How it was run: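 Luminescent read-out of luciferin formed by 5 nM human CYP2D6 demethylating 30 uM Luciferin-ME EGE (Km level) over 60 min at room temperature after NADPH regeneration addition. Data normalized to full inhibition by 1.43 uM quinidine.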
# [23] = measured here: cell count channel max response
# [24] = measured here: lipid channel max response
smiles,measurement,setting,value
Oc1ccc2c3c1O[C@H]1c4c(c5ccccc5n4Cc4ccccc4)C[C@@]4(O)C(C2)N(CC2CC2)CC[C@]314,Potency,[1],inactive
Oc1ccc2c3c1O[C@H]1c4oc5ccccc5c4C[C@@]4(O)C(C2)N(CC2CC2)CC[C@]314,Potency,[1],inactive
NCCc1ccccn1,Potency,[1],inactive
CC(C)[C@@]1(NC(=O)[C@@H]2C[C@H]3c4cccc5[nH]cc(c45)C[C@@H]3N(C)C2)O[C@@]2(O)[C@H]3CCCN3C(=O)[C@H](Cc3ccccc3)N2C1=O,Potency,[2],inactive
same,Potency,[3],> 46 µM (inactive)
same,Potency,[4],> 46 µM (inactive)
same,outcome,[5],inactive
same,Potency,[6],inactive
same,outcome,[7],inactive
same,Potency,[8],2.51 µM (active) and 6.31 µM (active)
same,Potency,[9],3.98 µM (active) and 5.01 µM (active)
same,Potency,[10],10 µM (active)
same,outcome,[11],inactive
same,outcome,[12],inactive
same,outcome,[13],inactive
same,outcome,[14],inactive
same,outcome,[15],inactive
same,outcome,[16],inactive
same,Potency,[17],inactive
same,Potency,[18],inactive
same,Potency,[1],inactive
same,Potency,[19],35.5 µM (active) and inactive
same,max response,[20],-30.4% (inactive)
Cl.Cl.Cl.Cl.Cl.Cl.N.N.N.N.NNNNN.NNNNN.O.O.[Ru].[Ru].[Ru],Potency,[3],> 46 µM (inactive)
same,Potency,[4],> 46 µM (inactive)
same,outcome,[5],inactive
same,Potency,[6],inactive
same,"activity change, negative = inhibition",[21],-5.89% (inactive)
same,max response,[21]; [23],-27.5%
same,max response,[21]; [24],-31.1%
same,Potency,[17],50.1 µM (active)
same,Potency,[18],inactive
same,Potency,[1],inactive
same,Potency,[19],15.8 µM (active)
same,max response,[20],7.14% (inactive)
CN(CCc1ccc(Cl)c(Cl)c1)[C@@H]1CCCC[C@@H]1N1CCCC1,Potency,[1],inactive
CC(C(=O)OC1CC2CCC(C1)N2C)c1ccc(Br)cc1 (stereo not drawn),Potency,[1],inactive
C[C@@H](C(=O)OC1C[C@H]2CC[C@@H](C1)N2C)c1ccc(Br)cc1 (stereo partly drawn),Potency,[2],39.8 µM (active)
same,Potency,[3],> 46 µM (inactive)
same,Potency,[4],> 46 µM (inactive)
same,outcome,[5],inactive
same,Potency,[22],3.98 µM (active)
same,"activity change, negative = inhibition",[21],2.43% (inactive)
same,max response,[21]; [23],12.6%
same,max response,[21]; [24],16.9%
same,Potency,[17],inactive
same,Potency,[18],inactive
same,Potency,[1],inactive
same,Potency,[19],31.6 µM (active)
same,max response,[20],-11% (inactive)
Cc1ccc2c(c1)C1(CCN(CCc3nc(-c4ccccc4)oc3C)CC1)OC(=O)N2,Potency,[1],inactive
COc1ccc2c(c1O)-c1cc(O)cc3c1[C@@H](C2)N(C)CC3,Potency,[1],29.9 µM (active)
CCCCCCC(C)(C)c1cc(OC)c2c(c1)OC(C)(C)[C@@H]1CC=C(C)C[C@@H]21,Potency,[1],inactive
